An excerpt weighted towards active compounds, which were near 8% of everything screened.
HT1080-NT tox – kills 2HG-producing HT-1080-NT fibrosarcoma cells; actives 1.6% (n = 360,000); Potency, µM (series often up to 46.1 µM), actives largely listed as cytotoxic; HT-1080-NT fibrosarcoma viability, CellTiter-Glo ATP luminescence, 48 h; AID 686970;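 also: NT is the 2HG producing partner of a matched IDH1 knockdown line; nearly all actives have a fitted effect of over 55% in size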
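Luminescent CellTiter-Glo readout after 48 hours of compound exposure at 37 degrees C defined viability of HT-1080-NT cells. Activity was normalized to DMSO wells and cell-free media wells; concentration-response curves were fitted and assigned curve classes.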
SW480 rerep – inducers of DNA re-replication in SW480 colon cancer cells; SW480 DNA re-replication, Hoechst DNA content imaging, 48 h; Potency, µM (highest dose often 46.1 µM), actives largely listed as activators; actives 1.8% (n = 340,000); also: nearly all actives have a fitted effect of over 55% in size
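250 cells/well; 23 nL cpd via pin tool; 48 hr, 37 C, 5% CO2; Hoechst 40 min; imager read of total nuclear intensity, ex 405/em 500-530 nm.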
HT1080 IDH1KD tx – HT-1080 IDH1 knockdown cell toxicity (counter line); HT-1080 IDH1 knockdown viability, ATP luminescence, 48 h; Potency, µM (series often up to 46.1 µM), most hits filed as cytotoxic; actives 2% (n = 360,000); AID 686971
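Assay cells: HT-1080 with IDH1 knockdown, 750 per well, RPMI/5% FBS. Exposure: 48 h at 37 °C following 2 h pre-incubation. Read: CellTiter-Glo luminescence; fitted concentration-response, curve class assigned.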
MCF10A rereplic – DNA re-replication induction in MCF 10a cells. MCF 10A DNA re-replication, Hoechst nuclear intensity, 48 h. Potency, µM (series often up to 46.1 µM), hits mostly activators. actives 2.9% (n = 350,000); also: nearly all actives have a fitted effect of over 50% in size
KB-V1 MDR tox – kills drug-selected multidrug resistant KB-V1 cells; KB-V1 MDR cells viability, CellTiter-Glo, 72 h; Potency, µM (doses to about 46.1 µM), most hits filed as cytotoxic; actives 3.4% (n = 400,000); AID 1347076; also: nearly all actives have a fitted effect of over 60% in size
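In this primary screen, KB-V1 cells overexpressing P-gp are incubated with library compounds (lowest to highest concentration) for 72 h at 37 degrees C before a luminescent ATP viability read.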
KB-3-1 tox – kills parental KB-3-1 adenocarcinoma cells. KB-3-1 viability, CellTiter-Glo ATP luminescence, 72 h. AID 1347075. Potency, µM (series often up to 46.1 µM), usual class: cytotoxic. actives 1.4% (n = 400,000); also: nearly all actives have a fitted effect of over 60% in size
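Viability of parental KB-3-1 cells, measured by CellTiter-Glo luminescence, followed a 72 h incubation at 37 °C with pinned compounds in phenol-red-free DMEM containing 10% FBS.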
A number is an active result; i = inactive; ? = inconclusive; nt = not tested or not shown; [ ] = another dose, or the depositor's remark. Calls follow the shape of the dose curve; as a rule, active = well fitted curve in the direction sought with a large enough effect; inconclusive = small, poorly fitted or top-dose-only effect, or another doubt; inactive = no such curve, though single readings can be large; an effect the other way counts as inactive or inconclusive.

SMILES	HT1080-NT tox	SW480 rerep	HT1080 IDH1KD tx	MCF10A rereplic	KB-V1 MDR tox	KB-3-1 tox
Cc1cccc(NC(=O)CSc2nnc(-c3cnccn3)n2Cc2ccco2)c1	i	i	i	i	i	i
CCc1ccc(Nc2nnc(SC(C)C(=O)NC3CC3)s2)cc1 (centres undefined)	i	i	i	i	i	i
COc1ccc(C2CC(c3ccccc3)=NN2C(=O)c2ccc(F)cc2)cc1 (centres undefined)	i	i	i	i	i	i
COC(=O)c1ccc(NC(=O)COc2ccc3c(c2)OCO3)cc1	i	0.411µM	?	i	i	i
CN(C)CCCNc1nc2cc(-c3ccccc3)sc2c(=O)n1C	9.2µM	nt	?	nt	i	i
CC(C)(C)NC(=O)C(c1ccc(-c2ccccc2)cc1)N(C[C@H]1CC[C@@H]([C@@H]2CC[C@H](CO)O2)O1)C(=O)c1cccc(Cl)c1 (some centres undefined)	i	i[9.22 µM]	i	?	i	14.6µM
O=C(NCCc1ccccc1)c1ccc2[nH]c(=O)c(=O)[nH]c2c1	i	i	i	i	i	i
CCOCC(=O)N1CCC(Cc2ccccc2)CC1	i	i	i	i	i	i
Nc1cc(=O)[nH]c(SCCSc2ccc(F)cc2)n1	i	i	i	i	?	?
CC(=O)c1ccc(Nc2nc(C(N)CCc3ccccc3)cs2)cc1 (centres undefined)	21µM	nt	?	nt	i	i
CC(=O)N1CCN(c2ccc(NC(=O)c3ccc(Br)o3)cc2Cl)CC1	i	i	i	i	i	i
CCn1ncc(Cl)c1C(=O)NC(=S)Nc1ccccc1Br	i	i	i	i	16µM	?
COc1ccc(C(=O)OCC(=O)N2CCN(C(=O)c3ccco3)CC2)c(OC)c1OC	i	nt	i	nt	i	i
Cn1cc(/C=C2/SC(=O)N(c3ccccc3)C2=O)c2ccccc21	i	i	i	i	i	i
CSCCC(NS(=O)(=O)c1cccc(C(F)(F)F)c1)C(=O)N(C)CCOc1ccc(Cl)cc1 (centres undefined)	i	5.8µM	i	?	?	i
COc1ccc(NC(=O)c2ccc(CN3CCc4ccccc4C3)cc2)cc1OC	i	?	i	i	8.2µM	?
CCOC(=O)C(=O)NNc1ccccc1OC	i	i	i	i	i	i
O=C1c2ccccc2CCc2ccccc21	i	i	i	i	i	i
Cc1cc(C)c(S(=O)(=O)c2ccccc2C)c(N(C)C)n1	i	i	i	i	i	i
CN(C)c1ccc(C=Cc2nccc3ccccc23)cc1	?	nt	21µM	nt	i	9.2µM
CC1CC(C)CN(C(C)C(=O)Nc2cc(S(=O)(=O)N3CCCCC3)ccc2Cl)C1 (centres undefined)	i	i	i	i	i	i
CN(C)c1cc[n+](CC[n+]2ccc(N(C)C)cc2)cc1	i	i	i	i	i	i
CC(NC(=O)C(=O)NCCc1c[nH]c2ccccc12)c1ccccc1 (centres undefined)	i	i	i	i	i	i
COc1ccccc1NC(=S)c1ccccc1	i	i	i	i	i	i
NC(=O)c1ccc(Cn2c(C(=O)c3cc(Cl)c(N)c(Cl)c3)c3ccccc3[n+]2[O-])cc1	16µM	?	12µM	12µM	i	?
SMILES	HT1080-NT tox	SW480 rerep	HT1080 IDH1KD tx	MCF10A rereplic	KB-V1 MDR tox	KB-3-1 tox
CN1/C(=C/C(=O)C2CC2)C(C)(C)c2ccccc21	i	i	i	i	i	i
COC(=O)c1ccc2nc(C(F)(F)F)[nH]c2c1	i	i[9.22 µM]	i	i	i	i
CC(Oc1ccc(Cl)cc1Cl)C(=O)NNC(=O)c1cccnc1 (centres undefined)	i	i	i	i	i	i
CCN(CC)c1ccc(N=Cc2c(C)[nH]c3ccccc23)cc1	?	8.2µM	?	i	i	i
Cc1nc2ccccc2n1CC(O)COc1ccc(Br)cc1 (centres undefined)	i	i	i	i	13µM	?
CC1=C(C(=O)NC(C)c2ccc3c(c2)OCCO3)C2(CCC(C)CC2)OC1=O (centres undefined)	i	i	i	i	i	i
CC1=C(C#N)C(c2cn(-c3ccccc3)nc2-c2cccs2)C(C#N)=C(C)N1	?	i	?	i	i	?
CC(C)(C)OC(=O)N1CCCN(C(=O)Nc2ccc(C(F)(F)F)cc2)CC1	i	i	i	i	i	?
CCCCc1ccc(NC(=S)Nc2ccc(Nc3ccc(OC)cc3)cc2)cc1	i	?	?	21µM	16µM	?
O=C(NC(c1ccccc1)c1ccsc1)C1CCN(Cc2ccc(Oc3ccccc3)cc2)CC1 (centres undefined)	18.4µM	nt	14.6µM	nt	i	i
Nc1nc(CN2CCN(c3ccccc3F)CC2)nc(Nc2ccc3c(c2)OCCO3)n1	i	i	i	?	9.2µM	?
COc1ccc(NC2=Nc3ccccc3N3C2=Nc2c(c(C)nn2-c2ccc(C)cc2)C3c2cccnc2)cc1 (centres undefined)	i	2.91µM	i	4.61µM	?	i
Cc1c(C(=O)C(=O)N2CCCc3ccccc32)c2ccccc2n1C	8.2µM	?	?	?	?	?
CN(C)C(CNC(=O)CCC(=O)c1ccc(Br)cc1)c1ccccc1 (centres undefined)	i	i	i	i	?	i
CC(C)C[C@H](NC(=O)c1nc[nH]c1C(=O)NCCCCCNC(=O)OC(C)(C)C)C(=O)OC(C)(C)C	?	?	?	i	?	?
COc1cc(O)sc1C=Nc1ccc(Cl)cc1Cl	i	i	i	?	21µM	i
COc1cc(N=Nc2ccccc2C(=O)O)ccc1O	i	i	i	18µM	i	i
CC1c2cc3c(cc2CCN1C(=O)c1cccc(Cl)c1)OCCCO3 (centres undefined)	21µM	i	?	?	5.8µM	?
N#Cc1c(NCCCO)nc(-c2ccco2)c2c1CCCC2	i	5.8µM	i	18µM	i	i
O=C(NC1CCCCCC1)C1CCN(S(=O)(=O)c2cccc3cccnc23)CC1	i	i	i	i	i	i
CCC(=O)NCc1nc2ccccc2n1Cc1ccccc1F	i	i	i	i	23.1µM	i
COc1ccccc1C(=O)NCC(=O)NC(C)c1ccc(-n2ccnc2)cc1 (centres undefined)	i	i	i	i	nt	nt
O=C(N/N=C/c1cn(-c2ccccc2)nc1-c1cc2ccccc2o1)c1ccccc1Br	?	i	12µM	?	?	?
FC(F)(F)c1cccc(N2CCN(C(=S)NC3CCCCC3)CC2)c1	i	nt	?	i	20.6µM	?
COC(=O)C1=C(C)N(CC2CC2)C(=NCc2cc(OC)c(OC)c(OC)c2)N[C@H]1c1ccccc1	i	i	i	i	i	i
